D2 ag-1: human D2 receptor agonism in beta-arrestin assay; DiscoveRx PathHunter D2 beta-arrestin, luminescence, 90 min; 100% = 57 uM dopamine signal; activation, % (concentration not given with the values); 360,000 compounds, 0.084% hits; in the data active = activation above about 40%; inconclusive = between about 15% and that limit
Target sequence (P14416 whole entry, looked up): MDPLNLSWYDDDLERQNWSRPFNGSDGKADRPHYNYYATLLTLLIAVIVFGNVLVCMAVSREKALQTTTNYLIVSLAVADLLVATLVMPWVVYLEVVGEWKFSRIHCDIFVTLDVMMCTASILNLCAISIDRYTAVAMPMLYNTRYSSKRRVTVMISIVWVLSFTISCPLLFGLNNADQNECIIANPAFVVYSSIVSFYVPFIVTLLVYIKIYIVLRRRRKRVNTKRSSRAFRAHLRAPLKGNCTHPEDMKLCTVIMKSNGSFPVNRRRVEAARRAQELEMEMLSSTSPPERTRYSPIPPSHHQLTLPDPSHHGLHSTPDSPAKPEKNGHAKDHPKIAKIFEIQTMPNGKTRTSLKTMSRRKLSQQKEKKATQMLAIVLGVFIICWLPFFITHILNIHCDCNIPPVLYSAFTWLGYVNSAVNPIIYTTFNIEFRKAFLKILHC
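Agonist mode: compounds alone added to overnight-plated D2 PathHunter cells for 90 min at 37 C, with 57 uM final dopamine (EC100) defining full response. Beta-arrestin recruitment detected by chemiluminescent reagent, read after 1 h at ambient temperature.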
D2 PAM-1: positive allosteric modulators of human D2 dopamine receptor | P14416 | HEK293 T-REx D2, calcium flux, EC20 dopamine potentiation | potentiation, % at 10 µM | 340,000 compounds, 0.34% hits;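 active = potentiation over 3 SD above the plate norm, cut at about 30% in these data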; note: 0% is about no effect
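Primary screen. Calcium kinetics in induced HEK293 T-REx D2 cells: compound pre-addition 180 s, EC20 dopamine, 180 s more.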
D2 PAM-2: positive allosteric modulators of human D2 dopamine receptor | potentiation, % (no concentration beside the values) | 360,000 compounds, 0.23% hits | DiscoveRx D2 beta-arrestin cells, luminescence, 90 min; 100% = 57 uM dopamine signal | P14416; in the data active = potentiation above about 50%; inconclusive = mostly about 30% to 49%
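PathHunter beta-arrestin assay in DiscoveRx D2 cells. Compounds were added with an EC20 of dopamine (50 nM final) for 90 min at 37 deg C. Luminescence was read 1 h after detection reagent, with 57 uM dopamine as the EC100 control.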
D2 ag-2: activates the human D2 dopamine receptor; P14416; HEK293 T-REx D2 cells, calcium flux agonist mode; activation, % at 2 µM; 340,000 compounds, 0.53% hits; AID 485358;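 active = activation over 3 SD above normal in the single-dose calcium agonist read, cut at about 30% in these data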; note: 0% is about no effect
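Calcium-flux readout, 1 cycle/sec over 180 s following compound pin transfer, in inducible HEK293 Trex D2 cells (force-coupled); dopamine controls included. Positive calcium responses during this window marked compounds as potential agonists.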
D2 antag: antagonists of human D2 dopamine receptor | P14416 | HEK293 TREx D2 cells, calcium flux, dopamine EC80 | inhibition, % at 10 µM | 340,000 compounds, 2% hits | AID 485344; in the data active = inhibition above about 30%; inactive = below that, where a call was filed; note: 0% is about no effect
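HEK293 T-REx D2 cells, tet-induced, calcium dye no-wash. Cpd pintool add, 180 s kinetic, then EC80 DA, 180 s kinetic. Ca flux read.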
* hit, by the source's call; ? = inconclusive; nt = no result shown. Rows were chosen to be rich in hits. Some 2.4% of all compounds tested hit in one or more screens of this group.

SMILES	D2 ag-1	D2 PAM-1	D2 PAM-2	D2 ag-2	D2 antag
Cc1cc(Cl)ccc1OCC(=O)NNC(=O)CCOc1ccccc1	-1	4	-3	-1	31*
O=C(NC1CCN(Cc2ccccc2)CC1)c1cn(-c2ccccc2)nc1-c1cccnc1	-3	0	-28	0	75*
Cc1ccc(NC(=O)CN2CCCCCC2)cc1Br	0	-31	-7	4	42*
Clc1cccc(-c2nn3c(Cn4cnc5ccccc54)nnc3s2)c1	-3	13	-5	3	34*
CSc1ccc2c(c1)C(N1CCN(C)CC1)Cc1ccc(F)cc1S2 (stereo not given)	0	nt	-12	nt	nt
Cc1cc(NC(=O)Cn2c(=O)oc3ccccc32)no1	-3	4	-3	0	33*
COc1ccc(NC(=O)CCCNC(=O)c2ccc(Cl)cc2)c(OC)c1	0	-3	1	0	30*
COc1cc(/C=C2\SC(=Nc3ccc(O)cc3)NC2=O)cc(OC)c1O	0	-11	8	47*	9
O=C(CN1C(=O)NC2(CCCCCC2)C1=O)Nc1ccc(OC(F)(F)F)cc1	1	nt	-18	nt	nt
CCOC(=O)[C@@H]1[C@H]2COc3ccccc3[C@@H]2N2C(=O)N(c3cccc(Cl)c3)C(=O)[C@@]12C	0	12	-33	1	0
CC(=O)N1c2ccc(S(=O)(=O)N(C)CC(=O)NC3CCCCC3C)cc2CC1C (stereo not given)	6	42*	-5	0	5
CCCCn1c(=O)c(Cc2ccccc2)c(O)c2ccccc21	-4	31*	5	0	-15
COc1ccc(-c2onc3ccc(Br)cc23)cc1	?	4	100*	1	-1
CN(C1CCCC1)C1CCN(C(=O)CNC(=O)/C=C/c2ccc(F)cc2)CC1	-2	-3	-3	2	85*
COc1cccc(C#Cc2c(C=O)n(C)c3ccccc23)c1	-3	-18	-4	0	-7
Cc1ccc(-c2nnc(Sc3nc4ccccc4o3)c3ccccc23)cc1	-1	9	-6	1	15
CCOc1ccccc1OCCN1CCC(Cc2ccccc2)CC1	0	-18	-19	-2	64*
COCCN1C=C(C(=O)OC)C(c2cc(Br)c(OC)c(OC)c2)C(C(=O)OC)=C1	-1	34*	-14	-1	-3
O=C(CCNC(=O)N1CC(=O)Nc2ccccc21)NCc1ccc(F)cc1	-10	-13	-27	0	52*
COc1ccc(C2C3=C(CC(C)(C)CC3=O)Nc3c2c(=O)n(C)c(=O)n3C)cc1OC (stereo not given)	0	2	-21	0	8
CN(C(=S)Nc1cccnc1)c1ccc(O)cc1	11	nt	64*	nt	nt
COc1cc(Cl)c(C)cc1NC(=O)c1cc2c(Cl)nc3ccc(C)cc3c2s1	nt	-5	nt	1	nt
Cc1nc2sccn2c(=O)c1CCN1CCC(=C(c2ccc(F)cc2)c2ccc(F)cc2)CC1	-2	-30	-37	-1	78*
CC1CCCN(Cc2ccc(OCc3ccccc3)cc2)C1 (stereo not given)	0	-14	-35	-1	46*
CCOC(=O)COc1cc2oc(=O)cc(C)c2cc1[N+](=O)[O-]	-2	17	-11	1	3
SMILES	D2 ag-1	D2 PAM-1	D2 PAM-2	D2 ag-2	D2 antag
Cc1ccc(S(=O)(=O)Nc2cccc(C(=O)NCCN3CCOCC3)c2)cc1F	-6	-11	-1	1	-21
O=C1N(Cc2ccccc2F)c2ccccc2C12OCCCO2	-3	40*	-12	0	-4
COc1ccc(NC(=O)CSc2nc3c(cc2C#N)CN(C)CC3)cc1	-2	-21	-18	0	19
O=C(Nc1ccccc1C(=O)NC1CCCCC1)c1ccccc1	-1	11	-1	-1	-8
Cc1ccc(CC(=O)NC2CCN(Cc3ccccc3)CC2)cc1	-2	-14	-12	0	-3
Cc1ccc(/C=N/NC(=O)Cc2c(F)cccc2Cl)s1	-3	14	-9	1	4
Cc1cc(C)n(C(=O)CNc2ccccc2Cl)n1	-6	20	10	0	32*
Cc1ccc(/C=[N+](\[O-])c2ccc(N(C)C)cc2)c2nsnc12	3	-4	8	9	48*
COc1ccc(C(CNC(=O)C(CCSC)NC(=O)c2ccccc2Cl)N2CCCC2)cc1 (stereo not given)	-4	-3	-21	-1	-4
CCc1ccc(S(=O)(=O)c2nnn3c2nc(N(CC)Cc2ccccc2)c2cc(Cl)ccc23)cc1	nt	-2	nt	nt	nt
CCN1CCN(C(CNS(=O)(=O)c2ccccc2)c2ccccc2)CC1 (stereo not given)	-6	3	-13	1	-6
Cc1ccc(OCC(O)CN2CCN(CC(O)COc3ccc(C)cc3)CC2)cc1 (stereo not given)	-1	6	-26	1	9
CCN(CC)CCN(C(=O)c1ccc2c(c1)CCCC2)c1nc2ccc(C)cc2s1	4	-22	-25	-1	46*
CN1CCN(CCCN2c3ccccc3Sc3ccc(Cl)cc32)CC1	nt	nt	nt	nt	72*
O=C(N[C@H]1CC1c1ccccc1)c1ccc([N+](=O)[O-])cc1 (stereo not given in full)	1	-22	-13	-2	33*
COc1ccccc1C(=O)NCC(=O)N/N=C(\C)Cc1ccccc1	-3	-1	-8	0	30*
Cc1ccc(CNC(=O)c2nnc(Cc3cccc(F)c3)o2)cc1	nt	6	nt	1	nt
Fc1ccc(C(c2ccc(F)cc2)N2CCN(C/C=C/c3ccccc3)CC2)cc1	-2	-25	-30	-1	65*
COc1ccc2nc(SCC(=O)N3CCNC3=O)[nH]c2c1	-2	6	-6	1	44*
Cc1ccc(S(=O)(=O)N(C)c2ccccc2)cc1	-4	-4	4	1	-1
COc1ccc(-c2cn3c(n2)sc2cc(C(=O)NCCc4ccccc4)ccc23)cc1	nt	-9	nt	1	nt
COc1cccc(N2CCN(C(=O)c3cc4c(OC)c(OC)c(OC)cc4[nH]3)CC2)c1	2	-12	-9	1	38*
COCCn1c(=S)[nH]c2cc(C(=O)NC(C)C)ccc2c1=O	-2	20	13	0	2
CCN(CC)C(=O)/C(=C\c1ccncc1)NC(=O)c1ccccc1	-2	-6	-5	2	0
Cc1cc(=O)oc2ccc(OCC(=O)NCc3ccco3)cc12	-3	-3	-12	0	-11
COc1ccccc1CNC(=O)CCC(=O)N1Cc2cccc(OC)c2Oc2ncccc21	0	12	-10	-3	14
COCCNC(=S)N(CCc1c(C)[nH]c2ccc(Cl)cc12)Cc1cccs1	1	2	-1	1	5
O=C(CCCCCn1c(=O)[nH]c2ccccc2c1=O)N1CCN(Cc2ccc3c(c2)OCO3)CC1	3	-17	2	35*	5
COc1ccc(-c2cc3ccccc3n2CC(O)CN2CCC(C)CC2)cc1 (stereo not given)	-8	-25	-12	0	81*
CCCN(C(=O)c1c(-c2ccccc2)noc1C)c1c(N)n(Cc2ccccc2)c(=O)[nH]c1=O	0	-3	-2	-1	65*
